Experimental findings from ChEMBL document CHEMBL1961873, “Compounds: GSK PKIS; Assays: Nanosyn kinase panel” (2012) are described below.

Experiment [1] has as its target Protein kinase C gamma type (Homo sapiens) (UniProt P05129). The note with it: at 1 µM.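 Also: each value is an averaged percent inhibition of the enzyme.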
In experiment [2] the target is T1, Protein kinase C iota type (Homo sapiens) (UniProt P41743).
T1 sequence (whole entry): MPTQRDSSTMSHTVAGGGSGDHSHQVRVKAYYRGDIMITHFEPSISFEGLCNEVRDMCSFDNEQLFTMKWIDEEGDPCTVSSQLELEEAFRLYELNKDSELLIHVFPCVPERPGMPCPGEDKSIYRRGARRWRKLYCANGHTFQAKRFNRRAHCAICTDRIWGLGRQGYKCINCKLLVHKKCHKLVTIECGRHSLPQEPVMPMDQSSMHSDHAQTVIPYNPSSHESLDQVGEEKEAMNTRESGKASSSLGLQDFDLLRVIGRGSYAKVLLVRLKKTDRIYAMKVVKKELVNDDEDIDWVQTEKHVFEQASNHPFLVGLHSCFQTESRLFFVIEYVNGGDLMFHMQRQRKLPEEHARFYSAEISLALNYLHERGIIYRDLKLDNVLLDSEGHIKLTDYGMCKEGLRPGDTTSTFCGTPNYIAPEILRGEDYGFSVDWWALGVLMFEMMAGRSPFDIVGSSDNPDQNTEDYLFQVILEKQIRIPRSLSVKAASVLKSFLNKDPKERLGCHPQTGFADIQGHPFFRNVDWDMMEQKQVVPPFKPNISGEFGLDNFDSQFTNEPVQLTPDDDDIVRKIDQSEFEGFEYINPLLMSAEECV
The note with it: at 0.1 µM.

In experiment [3] the target is T1, Protein kinase C iota type (Homo sapiens). The note with it: at 1 µM.
The target in experiment [4] is Protein kinase C theta type (Homo sapiens) (UniProt Q04759). The conditions noted are these: at 0.1 µM.
Chain of Protein kinase C theta type (Homo sapiens) (Q04759 whole entry, looked up): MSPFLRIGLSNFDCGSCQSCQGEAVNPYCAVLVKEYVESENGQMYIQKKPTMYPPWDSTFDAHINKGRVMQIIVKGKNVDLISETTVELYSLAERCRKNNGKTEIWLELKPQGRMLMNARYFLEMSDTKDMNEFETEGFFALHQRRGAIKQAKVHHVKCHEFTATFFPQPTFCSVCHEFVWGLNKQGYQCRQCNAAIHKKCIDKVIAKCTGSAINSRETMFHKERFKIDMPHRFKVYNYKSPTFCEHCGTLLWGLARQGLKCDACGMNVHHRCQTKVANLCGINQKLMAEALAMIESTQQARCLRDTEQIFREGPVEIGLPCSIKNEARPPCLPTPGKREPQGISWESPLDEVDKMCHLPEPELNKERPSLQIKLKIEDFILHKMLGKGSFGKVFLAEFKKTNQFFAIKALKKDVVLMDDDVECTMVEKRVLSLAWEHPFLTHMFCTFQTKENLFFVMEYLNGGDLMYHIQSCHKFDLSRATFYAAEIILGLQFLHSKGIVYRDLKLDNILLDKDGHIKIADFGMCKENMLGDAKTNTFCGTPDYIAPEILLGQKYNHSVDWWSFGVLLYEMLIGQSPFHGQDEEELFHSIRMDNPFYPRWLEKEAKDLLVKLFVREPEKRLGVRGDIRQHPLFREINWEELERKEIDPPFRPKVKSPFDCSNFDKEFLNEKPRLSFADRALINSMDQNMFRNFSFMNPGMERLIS
Experiment [5] has the same target. The conditions noted are these: at 1 µM.
In experiment [6] the target is Protein kinase C beta type (Homo sapiens) (UniProt P05771). The note with it: at 0.1 µM.
Chain of Protein kinase C beta type (Homo sapiens) (P05771 2-671 limits assumed): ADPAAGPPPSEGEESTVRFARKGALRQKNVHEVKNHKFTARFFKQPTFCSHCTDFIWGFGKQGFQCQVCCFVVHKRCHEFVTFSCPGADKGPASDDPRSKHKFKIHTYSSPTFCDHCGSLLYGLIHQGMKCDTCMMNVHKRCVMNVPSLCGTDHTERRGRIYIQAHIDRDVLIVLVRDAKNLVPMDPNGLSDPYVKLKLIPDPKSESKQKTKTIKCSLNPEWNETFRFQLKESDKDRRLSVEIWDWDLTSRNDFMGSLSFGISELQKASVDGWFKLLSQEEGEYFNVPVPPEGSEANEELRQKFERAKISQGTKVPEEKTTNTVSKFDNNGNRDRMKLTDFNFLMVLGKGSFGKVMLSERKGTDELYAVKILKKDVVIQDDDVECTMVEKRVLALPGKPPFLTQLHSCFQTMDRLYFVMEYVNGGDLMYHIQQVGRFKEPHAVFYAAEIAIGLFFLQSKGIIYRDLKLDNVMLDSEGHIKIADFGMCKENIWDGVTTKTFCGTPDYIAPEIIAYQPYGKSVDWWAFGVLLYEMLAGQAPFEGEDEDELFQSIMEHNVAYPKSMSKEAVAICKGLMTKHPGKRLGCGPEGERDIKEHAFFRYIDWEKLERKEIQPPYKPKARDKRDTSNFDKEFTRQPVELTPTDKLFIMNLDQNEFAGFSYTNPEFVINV
The target is the same in experiment [7]. The conditions noted are these: at 1 µM.
For experiment [8], the target named is T2, Serine/threonine-protein kinase D1 (Homo sapiens) (UniProt Q15139).
T2 sequence (whole entry): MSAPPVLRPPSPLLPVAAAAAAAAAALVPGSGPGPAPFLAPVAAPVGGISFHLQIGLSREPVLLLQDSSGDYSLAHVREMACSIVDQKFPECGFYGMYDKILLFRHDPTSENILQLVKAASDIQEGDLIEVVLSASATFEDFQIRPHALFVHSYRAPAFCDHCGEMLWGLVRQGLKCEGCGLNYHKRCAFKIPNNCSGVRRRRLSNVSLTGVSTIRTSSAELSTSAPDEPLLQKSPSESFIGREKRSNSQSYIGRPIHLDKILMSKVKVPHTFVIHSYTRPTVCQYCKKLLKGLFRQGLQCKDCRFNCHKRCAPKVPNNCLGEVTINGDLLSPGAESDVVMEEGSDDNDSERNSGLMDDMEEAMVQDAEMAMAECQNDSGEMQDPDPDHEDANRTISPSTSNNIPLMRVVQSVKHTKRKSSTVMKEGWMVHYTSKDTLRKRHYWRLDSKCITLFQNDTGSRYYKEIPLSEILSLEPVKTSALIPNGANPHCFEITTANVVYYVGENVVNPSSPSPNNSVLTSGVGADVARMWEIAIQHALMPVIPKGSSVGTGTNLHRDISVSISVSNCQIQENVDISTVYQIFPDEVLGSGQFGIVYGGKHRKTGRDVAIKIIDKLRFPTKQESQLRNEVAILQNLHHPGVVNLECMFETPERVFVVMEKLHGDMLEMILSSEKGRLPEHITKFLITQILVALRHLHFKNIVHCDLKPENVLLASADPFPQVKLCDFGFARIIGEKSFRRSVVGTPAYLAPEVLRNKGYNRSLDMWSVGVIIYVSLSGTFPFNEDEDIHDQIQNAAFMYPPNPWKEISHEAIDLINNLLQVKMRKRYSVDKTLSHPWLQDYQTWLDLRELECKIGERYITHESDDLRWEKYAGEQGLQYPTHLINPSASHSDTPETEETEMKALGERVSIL
The note with it: at 0.1 µM.

Experiment [9] addresses T2, Serine/threonine-protein kinase D1 (Homo sapiens). The note with it: at 1 µM.
Experiment [10] has as its target T3, Serine/threonine-protein kinase D2 (Homo sapiens) (UniProt Q9BZL6).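 Also: reported percent inhibition values are means, part of the GSK PKIS kinase panel screen.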
T3 sequence (whole entry): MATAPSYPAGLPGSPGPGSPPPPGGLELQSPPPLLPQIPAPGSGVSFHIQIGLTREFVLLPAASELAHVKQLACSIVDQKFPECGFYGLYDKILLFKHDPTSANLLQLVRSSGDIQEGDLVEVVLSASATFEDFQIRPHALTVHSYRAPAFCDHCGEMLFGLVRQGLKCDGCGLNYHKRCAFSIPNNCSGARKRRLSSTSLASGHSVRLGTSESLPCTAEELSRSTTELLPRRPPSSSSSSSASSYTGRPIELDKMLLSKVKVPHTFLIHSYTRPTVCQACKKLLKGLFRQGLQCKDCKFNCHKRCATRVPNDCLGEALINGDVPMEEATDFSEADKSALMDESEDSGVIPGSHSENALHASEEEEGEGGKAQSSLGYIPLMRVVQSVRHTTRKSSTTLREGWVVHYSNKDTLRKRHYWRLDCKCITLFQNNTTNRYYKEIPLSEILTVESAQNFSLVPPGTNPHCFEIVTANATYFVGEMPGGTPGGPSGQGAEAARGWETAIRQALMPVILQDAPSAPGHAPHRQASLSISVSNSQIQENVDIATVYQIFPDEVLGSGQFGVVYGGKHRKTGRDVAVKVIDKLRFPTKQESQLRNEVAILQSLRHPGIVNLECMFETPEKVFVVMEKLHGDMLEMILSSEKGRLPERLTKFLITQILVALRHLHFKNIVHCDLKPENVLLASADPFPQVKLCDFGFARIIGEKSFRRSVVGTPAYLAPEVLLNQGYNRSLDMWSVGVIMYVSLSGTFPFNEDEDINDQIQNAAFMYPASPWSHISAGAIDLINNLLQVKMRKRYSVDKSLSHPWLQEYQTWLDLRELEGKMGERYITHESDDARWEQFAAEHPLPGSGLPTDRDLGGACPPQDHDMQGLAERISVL
The note with it: at 0.1 µM.

Several values for one entry are separate records, joined by “and”; a condition that tells them apart may be missing. Equal entries are not always repeated.

For orientation: inhibition means the relative decrease from the control value, in per cent. For the compound `CCn1c(-c2nonc2N)nc2cncc(C(=O)NCCNC)c21`, the inhibition in experiment [1] was 35.3%; in [2] it was 9.63%; in [3], 40%; in experiment [4] it was 8.91%; in [5], 39.2%; in [6], 21.1%. For the same compound, the inhibition stood at 61% in experiment [7], 5.32% in [8], 8.53% in [9] and 5.41% in experiment [10].

With `CN(C)CCNC(=O)Nc1ccc(N(C)c2ccnc(Nc3ccc(CS(C)(=O)=O)cc3)n2)cc1`, the inhibition in [1] was 3.46%; in [2] it was 1.77%; in experiment [3], 4.15%; in experiment [4], 2.29%; in [5], 2.96%; in experiment [6], 0.79%. Also, the inhibition in [7] amounted to 0.59%; in experiment [8] it was 3.85%; in [9], 7.28%; in experiment [10] it was 3.75%.

For the compound `Fc1ccc(Nc2nccc(-c3c(-c4ccc(C(F)(F)F)cc4)nn4ncccc34)n2)cc1F`, the inhibition in experiment [1] was found to be 4.39%; in experiment [2] it was 0.34%; in experiment [3], 3.68%; in experiment [4] it was 1.71%; in [5], 0.47%; in experiment [6], 0.7%. Moreover, the inhibition came to 0.3% in [7], 3.32% in experiment [8], 5.39% in experiment [9] and 3.45% in experiment [10].

Turning to `Nc1nonc1-c1nc2cnccc2n1C1CC1`, the inhibition in experiment [1] is 16.4% and 14.8%; in experiment [2], 1.95% and 3.2%; in experiment [3] it was 14.8% and 15.6%; in [4] it was 8.24% and 7.85%; in experiment [5], 38.7% and 40.1%; in experiment [6], 7.25% and 6.7%. Besides, the inhibition was 31.2% and 31.3% in experiment [7]; 4% and 0.29% in experiment [8]; 22.3% and 23.2% in experiment [9]; 4% and 0.3% in experiment [10].

As for `CC1=C(C(=O)Nc2ccc3[nH]nc(C)c3c2)C(c2ccc(C(F)(F)F)cc2)CC(=O)N1` (stereo not given), the inhibition in [1] worked out at 6.95%; in experiment [2] it was 1.92%; in [3], 2.85%; in [4], 2.33%; in [5], 6.09%; in experiment [6], 0.62%. Also, the inhibition in experiment [7] came out at 1.95%; in experiment [8], 2.86%; in [9] it was 8.82%; in [10] it was 2.82%.

On to `Cc1nnc(-c2cccc(-c3ccc(C(=O)NCC4CC4)cc3)c2)o1`, for which the inhibition is 5.25% in [1]; 2.19% in experiment [2]; 1.94% in experiment [3]; 3.27% in experiment [4]; 5.18% in experiment [5]; 1.13% in experiment [6]. In addition, the inhibition in experiment [7] came out at 2.65%; in experiment [8], 4.9%; in experiment [9], 9.11%; in experiment [10], 5.08%.

Turning to `COc1ccc2ncn(-c3cc(O[C@H](C)c4ccccc4C(F)(F)F)c(C(N)=O)s3)c2c1`, the inhibition in experiment [1] was 3.02%; in [2] it was -1.03%; in [3], -0.45%; in [4], -0.16%; in experiment [5], -0.58%; in experiment [6] it was -0.24%. Besides, the inhibition in experiment [7] is 0.08%; in [8] it was -0.46%; in experiment [9] it was 0.62%; in experiment [10], 2.18%.

As to `c1ccc(-c2n[nH]cc2-c2ccnc(-c3ccc(OCCn4ccnc4)cc3)c2)nc1`, the inhibition in experiment [1] was 2.35%; in [2] it was 0.38%; in experiment [3], -0.37%; in [4], 0.23%; in experiment [5], 0.98%; in experiment [6], 0.85%. The inhibition in [7] was -0.29%; in [8], 9.5%; in experiment [9] it was 56.5%; in experiment [10] it was 14.6%.

On to `CS(=O)(=O)CCNCc1ccc(-c2ccc3ncnc(Nc4ccc(OCc5ccccc5)cc4)c3c2)o1`, for which the inhibition in experiment [1] was determined as 3.26%; in [2], 1.61%; in [3], 1.87%; in experiment [4], 1.49%; in experiment [5] it was 2.01%; in experiment [6], 0.51%. The inhibition in experiment [7] turned out to be 0.86%; in experiment [8], 3.17%; in experiment [9], 4.08%; in experiment [10], 2.78%.

With `O=C1Nc2ccccc2/C1=C1\CCc2cc(O)ccc21`, the inhibition turned out to be 2.98% in experiment [1]; 2.01% in experiment [2]; 4.09% in experiment [3]; 2.42% in experiment [4]; 4.05% in experiment [5]; 1.94% in [6]. Moreover, the inhibition in experiment [7] was 1.69%; in experiment [8], 5.09%; in experiment [9] it was 18.2%; in experiment [10] it was 6.34%.
